PMC4336329 (PLoS ONE, 2015)
Among all 310,000 compounds or so, about 14,000 (4.5%) showed an effect of 50% or more. Effects have a minus sign here. The sample as a whole holds a higher share of strong results than the screen did.

Each compound was assayed against human ether-à-go-go-related gene (hERG) potassium channel (human, UniProt Q12809) (assay: primary screen, population patch clamp on CHO cells stably expressing hERG; higher = less effect of the substance).
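Note: peak tail current of the secondary pulse compared with the same well before compound.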

human ether-à-go-go-related gene (hERG) potassium channel, sequence (Q12809 whole entry, looked up): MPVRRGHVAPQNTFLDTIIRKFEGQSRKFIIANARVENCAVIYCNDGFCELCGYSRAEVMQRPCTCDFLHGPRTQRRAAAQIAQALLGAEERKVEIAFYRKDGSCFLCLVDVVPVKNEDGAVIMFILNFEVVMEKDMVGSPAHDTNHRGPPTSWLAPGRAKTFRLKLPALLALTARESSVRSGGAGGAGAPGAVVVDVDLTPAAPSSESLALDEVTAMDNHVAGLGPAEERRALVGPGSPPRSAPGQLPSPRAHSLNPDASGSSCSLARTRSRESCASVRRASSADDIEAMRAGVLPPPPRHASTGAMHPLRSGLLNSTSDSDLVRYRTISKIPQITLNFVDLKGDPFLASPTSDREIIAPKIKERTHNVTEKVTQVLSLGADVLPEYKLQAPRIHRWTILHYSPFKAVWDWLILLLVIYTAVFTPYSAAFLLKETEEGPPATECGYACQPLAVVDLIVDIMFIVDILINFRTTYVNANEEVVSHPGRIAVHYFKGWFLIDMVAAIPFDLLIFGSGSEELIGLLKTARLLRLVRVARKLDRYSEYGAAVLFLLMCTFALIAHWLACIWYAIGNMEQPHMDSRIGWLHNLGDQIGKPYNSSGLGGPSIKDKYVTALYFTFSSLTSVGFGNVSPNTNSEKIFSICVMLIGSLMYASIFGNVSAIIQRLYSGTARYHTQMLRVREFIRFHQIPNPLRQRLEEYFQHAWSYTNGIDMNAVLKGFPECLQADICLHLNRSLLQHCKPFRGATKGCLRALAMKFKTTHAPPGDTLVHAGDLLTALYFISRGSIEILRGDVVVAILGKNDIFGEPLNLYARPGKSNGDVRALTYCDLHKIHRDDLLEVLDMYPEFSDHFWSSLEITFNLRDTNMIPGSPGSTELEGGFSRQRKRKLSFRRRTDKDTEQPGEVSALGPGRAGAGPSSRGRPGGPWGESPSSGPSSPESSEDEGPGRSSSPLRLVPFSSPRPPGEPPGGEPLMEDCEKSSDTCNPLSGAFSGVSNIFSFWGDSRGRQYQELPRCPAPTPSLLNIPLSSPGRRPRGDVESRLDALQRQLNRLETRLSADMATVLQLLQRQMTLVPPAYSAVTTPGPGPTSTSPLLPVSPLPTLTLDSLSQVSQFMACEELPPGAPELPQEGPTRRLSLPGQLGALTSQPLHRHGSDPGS

| SMILES | hERG current change (%, negative = inhibition) at 10uM |
| --- | --- |
| CCn1cc(C(=O)NCCCN2CCCC(C)C2)c(=O)c2cc(S(=O)(=O)N3CCOCC3)ccc21 (stereo not shown) | 14.6% |
| O=C1N/C(=N/c2ccccn2)SC1Cc1ccccc1 (stereo not shown) | -13.7% |
| Cc1c(C)c(C)c(S(=O)(=O)NCCc2ccccn2)c(C)c1C | -7.95% |
| O=C(CSc1nnc(C2CC2)n1CC1CCCO1)Nc1cccc(Cl)c1 (stereo not shown) | -56.1% |
| OCCC1CN(CCCc2ccccc2)CCN1CCc1ccccc1 (stereo not shown) | -77.2% |
| Cc1nnc(SCc2ccc(Cl)cc2)n1CC1CCCO1 (stereo not shown) | -3.26% |
| Cc1ccc(S(=O)(=O)NC(CC(=O)N2CCC3(CC2)OCCO3)c2ccco2)cc1 (stereo not shown) | 3.51% |
| Cc1cc(CNC(=O)COc2ccc(C)c(C)c2)c2ccccc2n1 | 2.15% |
| CCOC(=O)/C(C#N)=C/c1cccc([N+](=O)[O-])c1 | 25% |
| CC1CCN(CCC(=O)N/N=C/c2ccc([N+](=O)[O-])cc2)CC1 | -70% |
| COCCC(=O)N1CCCC(CCC(=O)NCc2ccc(F)c(F)c2)C1 (stereo not shown) | 22.8% |
| Cc1cc(Br)ccc1NC(=O)CN(C)C(=O)c1ccc(-n2cncn2)c([N+](=O)[O-])c1 | -64.4% |
| CCOC(=O)c1c(NC(=O)C(C)NCc2ccco2)sc2c1CCC(C)C2.O=C(O)C(=O)O (stereo not shown) | -4.23% |
| CCCCn1nc(C(=O)NCC(=O)Nc2c(C)cccc2C)c2ccccc2c1=O | -68.9% |
| COc1ccc(S(=O)(=O)N2CCC(C(=O)NC3(C)CCS(=O)(=O)C3)CC2)cc1OC (stereo not shown) | 7.87% |
| CCN(CC)C(=O)c1c2c(nc3ccccc13)-c1ccccc1CC2 | -12.6% |
| Cc1nc2c3ccccc3nc(NNC(=O)CCC(=O)N3CCN(c4ccccc4F)CC3)n2n1 | -40.3% |
| COC(=O)C1=C(C)NC(=S)N(C(C)=O)C1c1ccccc1 (stereo not shown) | -8.87% |
| CN(CC(=O)Nc1ccc(Cl)c(Cl)c1)CC(=O)Nc1ccc2c(c1)OCO2 | -3.52% |
| C=CCn1c(O)c(N=Nc2c(C)n(C)n(-c3ccccc3)c2=O)c(=O)[nH]c1=S | -1.57% |
| O=C(CSc1nnc(-c2ccco2)n1Cc1ccccc1)c1ccc(F)cc1 | -45.7% |
| CCOP(=O)(CC(C(C)=O)C(O)c1ccccc1)OCC (stereo not shown) | 11.3% |

| SMILES | hERG current change (%, negative = inhibition) at 10uM |
| --- | --- |
| CN(C)S(=O)(=O)N1CCN(c2ccc(Cl)cc2)CC1 | -14.4% |
| Cn1cnc(S(=O)(=O)N2CCN(c3cccc(C(F)(F)F)c3)CC2)c1 | 7.43% |
| CCCNC(=O)C1(CC2CC(c3ccccc3)=NO2)CCN(C(=O)c2cc(OCC)c(OCC)c(OCC)c2)CC1 (stereo not shown) | -34.6% |
| CC(=O)Nc1ccc(NC(=O)c2ccc(N(C)S(=O)(=O)c3ccc(C)cc3)cc2)cc1 | 6.8% |
| O=C(Nc1ccc([N+](=O)[O-])cc1)C1COc2ccccc2O1 (stereo not shown) | 0.793% |
| COc1cc(OC)c(NC(=O)CS(=O)(=O)Cc2nc(-c3ccc(C)cc3)oc2C)cc1Cl | 11.5% |
| O=C(Nc1ccccc1Oc1ccccc1)C1CCCC1 | 6.32% |
| O=C(c1cc2ccccc2oc1=O)N(Cc1cccs1)Cc1cccs1 | -14.4% |
| COc1ccc(-n2c(-c3ccc(Br)cc3)n[nH]c2=S)cc1 | 13.3% |
| CCCCn1c(=NC(=O)c2ccco2)c(C(=O)OCC)cc2c(=O)n3cccc(C)c3nc21 | -81.6% |
| O=C(CCC(=O)OCc1ccc(Br)cc1)Nc1ccccc1 | 8.45% |
| O=C1c2ccc(Oc3ccc4c(c3)C(=O)N(CCCO)C4=O)cc2C(=O)N1CCCO | -1.78% |
| O=C(NCc1cccc(F)c1)C1CCC(=O)N(CC2CCCCC2)C1 (stereo not shown) | -9.08% |
| O=C(NCCc1cn2ccccc2n1)c1cc(COc2ccc3ncccc3c2)on1 | -65.7% |
| Cc1ccc(C(=O)Oc2ccc(C(=S)N3CCOCC3)cc2)cc1 | -7.84% |
| CN(CC(=O)N1CCN(c2ccccn2)CC1)S(=O)(=O)c1ccc(Br)cc1 | -54.8% |
| CNC(=O)c1c[nH]n2c(=O)c(Cc3ccccc3F)c(C)nc12 | 16.9% |
| Cc1sc2ncnc(N/N=C/c3ccc(O)cc3)c2c1C | 2.28% |
| CCS(=O)(=O)CCSC(=N)N.Cl | -53.3% |
| Cc1ccccc1C(=O)NCCc1nnc(SCC(=O)Nc2nc(-c3ccccc3)cs2)n1C | 7.36% |
| CN1CCN(CCC(=O)N2c3ccccc3Sc3ccc(Cl)cc32)CC1 | -48.9% |
